From PubChem BioAssay
HPGD inh: qHTS Assay for Inhibitors of HPGD (15-Hydroxyprostaglandin Dehydrogenase); 15-hydroxyprostaglandin dehydrogenase [NAD(+)] (Homo sapiens), P15428; purified HPGD, NADH fluorescence kinetic, PGE2 substrate; Potency, µM, hits mostly inhibitors; 150,000 tested, 4.3% active
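20 nM HPGD preincubated 15 min at room temperature with compound in 50 mM Tris-HCl pH 8, 0.01% Tween 20. Started with 1 mM NAD+ and 30 uM prostaglandin E2; NADH fluorescence (360/450 nm) read 5 times over 30-s intervals, last minus first.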
PNC inhibitor: High Content Assay for Compounds that inhibit the Assembly of the Perinucleolar Compartment | PC3M PTB-GFP, PNC prevalence imaging, 16 h; hits give low values | 140,000 tested, 3.1% active | AID 2417, 2010 | activity change (PNC), negative = inhibition, % at 10 µM;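 active = readout at or below -70, meaning at least 70% loss of cells showing the perinucleolar compartment, a nuclear body marking cancer cells; inconclusive = readout between -30 and a set limit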
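PC3M cells stably expressing PTB-GFP, 750–1000 cells/well, treated 16 h at 37 °C with compound (23 nl of library stock), in duplicate. After paraformaldehyde fixation and Hoechst stain, imaged at 20x; PNC prevalence scored by image analysis.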
12-hLO inh: qHTS Assay for Inhibitors of 12-hLO (12-human lipoxygenase) | Polyunsaturated fatty acid lipoxygenase ALOX12 (Homo sapiens), P18054 | purified 12-hLO, xylenol orange hydroperoxide absorbance | Potency, µM (series often up to 57.1 µM), hits mostly inhibitors | 150,000 tested, 0.12% active | AID 1452, 2008; active = well fitted inhibition curve with a large enough effect; inconclusive = small, poorly fitted or top-dose-only effect; note: nearly all actives have a fitted effect of over 55% in size
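Purified human 12hLO (150 nM), preincubated 15 min with compound, then 40 uM arachidonic acid for 30 min, room temperature, Hepes pH 7.0 with 0.01% Triton X-100. Hydroperoxide detected by ferrous iron/xylenol orange; 573/405 nm absorbance ratio gives reaction progress.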
ALDH1A1 inh: qHTS Assay for Inhibitors of Aldehyde Dehydrogenase 1 (ALDH1A1); Potency, µM (doses to about 75.3 µM), usual class: inhibitors; Aldehyde dehydrogenase 1A1 (Homo sapiens), P00352; Purified ALDH1A1, NADH fluorescence, propionaldehyde substrate; 220,000 tested, 7.3% active
Target sequence (P00352 whole entry, looked up): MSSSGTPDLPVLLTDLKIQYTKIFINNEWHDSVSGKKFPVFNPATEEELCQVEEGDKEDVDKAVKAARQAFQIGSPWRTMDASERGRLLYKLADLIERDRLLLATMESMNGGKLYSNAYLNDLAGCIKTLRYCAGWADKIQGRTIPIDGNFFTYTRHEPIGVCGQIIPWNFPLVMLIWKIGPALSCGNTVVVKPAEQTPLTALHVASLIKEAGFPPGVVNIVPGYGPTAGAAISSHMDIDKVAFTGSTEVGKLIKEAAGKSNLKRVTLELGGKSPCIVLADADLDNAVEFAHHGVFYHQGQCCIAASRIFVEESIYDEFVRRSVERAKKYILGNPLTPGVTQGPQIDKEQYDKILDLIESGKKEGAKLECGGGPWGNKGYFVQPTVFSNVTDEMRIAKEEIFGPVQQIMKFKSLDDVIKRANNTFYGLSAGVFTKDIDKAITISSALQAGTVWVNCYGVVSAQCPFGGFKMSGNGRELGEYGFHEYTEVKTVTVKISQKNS
LMNA splice mod: qHTS Assay for Modulators of Lamin A Splicing | HeLa LMNA splicing GFP/RFP minigene ratio, 48 h | Potency, µM (top dose mostly 46.1 µM), most hits filed as inhibitors | 200,000 tested, 0.01% active; active = well fitted inhibition curve with a large enough effect in the signal ratio, with a control signal flat, not every such curve was filed as active; inconclusive = small, poorly fitted or top-dose-only effect, or effect the other way, or a change in a side signal; the % refers to the signal ratio
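Read-out is the ratio of GFP to DsRed2 object intensity, acquired by 488 nm laser-scanning cytometry on HeLa lamin A-EGFP minigene reporter cells. Compound incubation 48 hrs at 37 °C in Opti-MEM with 2% FBS; DMSO 0.5% final.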
Numbers stand for hits; - = inactive; ? = inconclusive; . = not tested or not shown; [ ] = dose if it differs, or a comment. Hits are enriched below; roughly 10% of the tested compounds scored in any of these assays. Unless noted, calls come from the whole dose curve; as a rule, active = well fitted inhibition curve with a large enough effect (not every such curve was filed as active); inconclusive = small, poorly fitted or top-dose-only effect, or another doubt; inactive = no such curve, though single readings can be large or run the other way.

SMILES | HPGD inh | PNC inhibitor | 12-hLO inh | ALDH1A1 inh | LMNA splice mod
O=C(NCc1cccc(F)c1)c1ccc(NC(=O)c2nsc3ccccc23)cc1 | . | . | . | . | -
O=C(/C=C\c1ccc(O)cc1)c1ccc(O)cc1O | . | . | - | . | .
O=C(O)c1cc([N+](=O)[O-])ccc1NCCO | - | - | - | - | -
O=[N+]([O-])c1cc(C(F)(F)F)ccc1-n1nnc2ccccc21 | . | - | - | - | -
CCn1c(C)cc(C=C2C(=O)c3ccccc3C2=O)c1C | . | . | . | 11.2µM | -
CN(Cc1ccco1)c1ccnc(-c2ccoc2)n1 | - | . | - | ? | ?
Cc1ccc2c(c1)-c1onc(C(=O)N3CCN(c4cc(Cl)ccc4C)CC3)c1CO2 | . | . | . | . | -
Nn1c(SCc2csc(-c3ccccc3)n2)nnc1-c1cccs1 | ? | ? | - | ? | -
CCOC(=O)C1(CC2CCCCO2)CCN(S(=O)(=O)c2ccc(C)s2)CC1 (configuration not stated) | . | . | . | 20µM | .
CC(C)CC(=O)N1CCN(Cc2ccccc2[N+](=O)[O-])CC1 | . | . | . | 0.089µM | ?
O=C(Cn1c(C(F)(F)F)nc2ccccc21)OCC(=O)c1c[nH]c2ccccc12 | . | - | - | - | -
COC(=O)c1c(-c2cccs2)csc1NC(=O)c1cc(OC)cc(OC)c1 | . | . | . | . | -
COc1ccc(CNC(=O)CC2N=C3c4ccccc4N=C(SCC(=O)Nc4ccc(C(C)C)cc4)N3C2=O)cc1 (configuration not stated) | . | . | . | . | -
COc1ccc(NC(=O)N2CCN(S(=O)(=O)c3ccc4c(ccn4C)c3)CC2)c(OC)c1 | . | . | . | . | -
CC(=O)N1c2ccccc2C(=O)C1N1CCCCC1 (configuration not stated) | - | ? | - | 28µM | -
COC(=O)c1ccc(N2C(=O)C3CC(C)=C(C)CC3C2=O)cc1 (configuration not stated) | . | . | . | - | -
O=C(/C=C/c1ccccc1)Oc1ccccc1C(=S)N1CCOCC1 | . | . | . | ? | -
Cc1cccc(NC(=O)c2cc(NC(=O)c3ccco3)ccc2Cl)n1 | - | -110.0 | - | - | -
CC(C)(C)c1ccc(-c2n[nH]c(=S)n2/N=C/c2ccncc2)cc1 | 11µM | - | - | - | -
CCc1ccc(/C=C2/C(=O)N(c3ccccc3)C(=S)N2CC(=O)OC)s1 | - | ? | - | 8.9µM | -
O=C(Nc1ccc(NC(=O)C2CC2)nc1)c1cccs1 | - | -107 | - | - | -
CCC(C)NC(=S)N1CCN(C)CC1 (configuration not stated) | . | . | . | 22µM | .
CC(=O)OCC1OC(C#Cc2ccccc2)C=CC1O (configuration not stated) | . | . | . | -[13.5 µM] | .
CCCCc1cc2c(cn1)=C(OC(=O)c1cnc3ccccc3n1)C(C)(OC(=O)CC)C(=O)C=2 (configuration not stated) | - | . | -[11.4 µM] | 3.16µM | -[9.22 µM]
CCCOc1ccc2c3c(c(=O)oc2c1OCCC)CCCC3 | ? | -111 | - | ? | ?
SMILES | HPGD inh | PNC inhibitor | 12-hLO inh | ALDH1A1 inh | LMNA splice mod
COc1ccc(CCN2CCCn3c2nc2c3c(=O)n(Cc3ccccc3F)c(=O)n2C)cc1OC | ? | - | - | 3.5µM | -
O=C(CCl)N(Cc1ccccc1)c1ccccc1 | . | . | . | 0.079µM | -
N#C/C=C1/NC(=O)c2ccccc2S1 | 2.2µM | - | - | - | -
COc1cccc(C2C(C(N)=O)=C(C)Nc3nc(CCCO)nn32)c1 (configuration not stated) | . | . | . | . | -
O=C(N/N=C/c1ccccc1)c1[nH]c2ccc(Br)cc2c1-c1ccccc1 | - | ? | - | - | ?
C=CCOc1c(Cl)cc(CNc2ccc(C)c(Cl)c2)cc1OC | - | -92 | - | - | ?
Cc1nnc(NC(=O)CSc2nnc(Cc3cccn3C)n2C)s1 | - | -95 | - | 22µM | -
O=C(NNC(=S)Nc1ccc(Cl)cc1Cl)c1ccncc1 | ? | - | - | 3.2µM | -
COc1ccc(-c2cc(CNC(=O)CN3CCN(C)CC3)on2)cc1 | - | ? | - | ? | -
Cc1ccc(C(=O)c2cc(C)sc2NC(=O)CN2CCN(C(=O)c3ccco3)CC2)cc1 | . | - | - | 25µM | ?
COCCNC(=O)c1sc2ncccc2c1-n1c(C)ccc1C | . | . | . | . | -
COc1ccc(C(=O)CSc2nc3ccccc3n2CC(=O)c2ccccc2)cc1 | - | ? | - | 25µM | -
CC(C)Sc1n[nH]c(=O)n1-c1ccccc1 | . | . | . | - | .
Cc1nn(C)c2c1c(C(F)(F)F)cc(=O)n2CC(=O)NCc1ccccc1Cl | . | . | . | . | -
COc1ccc(Cl)cc1N1C(=N)SCC1=O | . | . | . | - | .
Cc1ccc2[nH]c(C)cc(=O)c2c1 | - | . | -[0.00818 µM] | ? | .
Cc1cc(-c2ccco2)n(-c2ccccc2)n1 | 31.6µM | ? | - | 1.41µM | -
O=C(c1ccc(Cl)c(S(=O)(=O)N2CCCC2)c1)N1CCN(c2ccccn2)CC1 | - | - | - | - | ?
CC(=O)O[C@@H]1CC2C(C)(C)C(=O)C=C[C@]2(C)C2CC[C@]3(C)C(=CC[C@H]3C3CO[C@@H](C(C)(C)O)[C@H](O)C3)[C@@]21C (some centres not stated) | - | . | . | - | .
CC(C)NC(=O)COC(=O)c1cc(Br)ccc1Cl | 22.4µM | - | - | - | -
CCOc1ccc(-c2csc(/C(C#N)=C\c3ccc(O)c([N+](=O)[O-])c3)n2)cc1 | 3.2µM | ? | - | - | ?
Cc1nc2[nH]c(=O)[nH]c(=O)c2[nH]1 | - | . | . | - | .
N#CC1=C(N)SC(N)=C(C#N)C1c1ccnc2ccccc12 | 15.8µM | - | - | ? | -
COc1ccccc1NS(=O)(=O)c1cc(NC(=O)CCC2CCCC2)ccc1N1CCOCC1 | . | . | . | 15.8µM | ?
Cc1ccc(C(=O)NCC(=O)NCC(=O)OCC(=O)c2ccc(Br)cc2)cc1 | - | - | - | - | -
Cc1cc(C(=O)OCC(=O)c2cccc([N+](=O)[O-])c2)c2cccc(C)c2n1 | - | - | - | 22µM | -
CCOc1cc(/C=N/NC(=O)C(=O)N2CCCC2)ccc1O | . | . | . | - | -
CCNc1ccc(C(=O)OCC(=O)NCCN2C(=O)CSC2=O)cc1[N+](=O)[O-] | . | . | . | 3.55µM | -
CCOc1ccccc1NC(=O)CCc1c(C)nn(-c2ccc(N3CCOCC3)nn2)c1C | . | . | . | . | -
O=C(O)CSc1ncnc2c1oc1ccccc12 | . | - | - | - | -
